Tb PFK block: inhibitors of T. brucei phosphofructokinase. O15648. T. brucei PFK, ADP-Glo luminescence. Potency, µM (top dose mostly 57.5 µM), for the others: top-dose activity, negative = inhibition, actives largely listed as inhibitors. 330,000 tested, 0.17% active;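 also: 0% = uninhibited 1x PFK enzyme wells and -100% = no-enzyme wells; nearly all actives have a fitted effect of over 60% in size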
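In TEA buffer at pH 8.0 with 5 mM MgCl2, enzyme (1.25 nM) converted F6P (0.5 mM) and ATP (0.1 mM) for 45 min at room temperature. ADP product was read by luciferase luminescence.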
GCN5L2 inh: blocks human GCN5L2 histone acetyltransferase; Q92830; GCN5L2 HAT assay, ThioGlo1 CoA-SH fluorescence; AID 504327; Potency, µM (top dose mostly 58.9 µM), for the others: at the highest dose activity change, negative = inhibition, most hits filed as inhibitors; 390,000 tested, 0.21% active; also: % is scaled to controls: 0 for no effect and ±100 for the full control effect
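Preincubate 20nM GCN5L2 with compound 15 min, RT → add 50uM ThioGlo1 + 75uM H3(1-25) + 70uM acetyl-CoA → read fluorescence 0 and 20 min. Primary qHTS; fluorescent artifacts likely.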
AT treatment: candidate therapy for ataxia-telangiectasia; F2112 A-T fibroblasts, KAP-1 phosphorylation AlphaLISA; neocarzinostatin DNA damage 30 min before lysis; Potency, µM (series often up to 57.5 µM), for inactives: at the highest dose activation, actives largely listed as activators; 320,000 tested, 0.19% active; also: % of control where 0% means no effect; nearly all actives have a fitted effect of over 45% in size
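hTERT-immortalized A-T patient fibroblasts (F2112), 500 cells/well in OPTI-MEM, 1% FBS, got compounds for 60 min, then NCS for 30 min at 37C. Lysates were then assayed for phospho-KAP-1 by AlphaLISA (anti-pKAP1 donor, anti-KAP1 acceptor beads), 6 hr at 25C.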
S-ASM inh: blocks human secretory acid sphingomyelinase; P17405; placental ASM, HMU-PC fluorogenic substrate, 60 min; Potency, µM (top dose mostly 57.5 µM), for inactives: top-dose activity change, negative = inhibition, most hits filed as inhibitors; 340,000 tested, 0.006% active; AID 504937
Target sequence (P17405 47-631 limits assumed): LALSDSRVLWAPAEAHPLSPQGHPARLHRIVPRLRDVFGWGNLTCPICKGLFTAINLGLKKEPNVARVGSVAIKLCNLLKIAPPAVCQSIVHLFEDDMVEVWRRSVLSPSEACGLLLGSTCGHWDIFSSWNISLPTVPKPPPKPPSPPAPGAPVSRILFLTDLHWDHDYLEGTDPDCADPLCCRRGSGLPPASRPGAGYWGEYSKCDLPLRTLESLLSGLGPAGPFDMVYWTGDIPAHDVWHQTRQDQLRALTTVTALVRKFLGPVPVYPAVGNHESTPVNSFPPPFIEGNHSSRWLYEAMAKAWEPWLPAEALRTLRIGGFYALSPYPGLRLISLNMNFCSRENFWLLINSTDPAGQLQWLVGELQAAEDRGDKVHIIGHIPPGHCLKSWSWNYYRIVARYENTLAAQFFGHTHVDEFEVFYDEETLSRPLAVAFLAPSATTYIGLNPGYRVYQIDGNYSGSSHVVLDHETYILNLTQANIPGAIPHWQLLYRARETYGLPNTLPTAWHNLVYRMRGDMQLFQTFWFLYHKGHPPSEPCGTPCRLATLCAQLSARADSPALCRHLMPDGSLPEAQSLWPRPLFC
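Fluorescence read-out (Ex 386 nm, Em 447 nm) after stopping the reaction at pH 10. Enzyme: ASM from human placenta; substrate HMU-PC0, 9 uM final; 60 min, 37 °C. Compound preincubation 10 min, ambient temperature.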
p53 reactivator: re-activators of mutant p53. Potency, µM (top dose mostly 92.2 µM), without a hit: at the top dose activity change, positive = activation, actives largely listed as activators. 320,000 tested, 0.063% active. H1299 p53-A138V BP100-luciferase reporter, luminescence, 24 h; also: % of control where 0% means no effect; nearly all actives have a fitted effect of over 45% in size
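H1299 (p53-null), stable ts p53-A138V + BP100-Luc; 1000 cells/well, Opti-MEM/10% FBS; cpd 4 pt, 1:5; 24 h, 37 deg C, 5% CO2; detection reagent 10 min RT; luminescence.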
ERG Ets-DNA blk: inhibitors of human ERG Ets domain-DNA interaction; P11308; AID 624246; fluorescence polarization, His-ERG Ets domain / labelled DNA; 370,000 tested, 0.028% active; Potency, µM (titrated, usually from 76.9 µM), without a hit: top-dose FP activity, negative = inhibition, actives largely listed as inhibitors; active = well fitted inhibition curve with a large enough effect in the polarisation, with a control signal flat; inconclusive = small, poorly fitted or top-dose-only effect, or effect the other way, or a change in a side signal; inactive = no such curve, though single readings can be large or run the other way; the % refers to the polarisation;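 also: polarization taken with two DNA probes labelled with fluorescein and Texas red; % of control where 0% means no effect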
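His-tagged ERG Ets domain (1 uM in the protein solution; 300mM KCl, 50mM Tris-HCl, 1mM EDTA, 1mM DTT, pH 7.5) received compound, then a probe mix of 5 nM fluorescein-DNA and 100nM Texas-615-DNA. Fluorescence polarization was read for both dyes.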
* marks the source's active call; other numbers are inactive results; i = inactive; ? = inconclusive; . = no result given; [ ] = remark or other dose. The list is not random: actives were taken first. Their share in the collection is about 0.55%. Unless noted, calls follow the shape of the dose curve; as a rule, active = well fitted curve in the direction sought with a large enough effect; inconclusive = small, poorly fitted or top-dose-only effect, or another doubt; inactive = no such curve, though single readings can be large; an effect the other way counts as inactive or inconclusive. Potency is read from the fitted curve at half-maximal effect.

SMILES	Tb PFK block	GCN5L2 inh	AT treatment	S-ASM inh	p53 reactivator	ERG Ets-DNA blk
O=C(CSc1nccn1Cc1ccc(F)cc1)Nc1ccc2c(c1)OCO2	.	-1.6%	.	.	.	8.2%
CC(=O)OC1CC2C(C)(C)C(O)C=C[C@@]2(C)C2CC[C@@]3(C)C(c4ccoc4)OC(=O)C4OC43[C@]12C (stereo partly specified)	.	-2.9%	.	.	.	.
C=Cc1ccc(Cn2c(C(=O)O)c(CNCc3ccccc3)c3ccc(OC)cc32)cc1	.	31.6µM*	.	.	.	4.5%
FC(F)(F)c1cccc(OCC2CNC(=S)O2)c1 (stereo unspecified)	-6.2%	-10.6%	10µM*	7.6%	-0.1%	-4.4%
CCOc1cccc(/C=C/c2ccc3cccc(O)c3n2)c1O	10.8%	-12.5%	18.2%	-0.2%	10µM*	-2.7%
Fc1cccc(Cl)c1CNC(c1ccccc1)c1ccccc1	-5.8%	-3.0%	31.6µM*	-2.1%	-5.3%	.
Cn1ccnc1SCc1ccc([N+](=O)[O-])cc1	-2.9%	0.794µM*	-4.9%	-1.6%	2.6%	-1.1%
COC(=O)C1=NN(C(=O)c2ccc(Cl)cc2)C(O)(c2ccccc2)C1 (stereo unspecified)	-14.8%	1.41µM*	-3.0%	-8.6%	4.5%	.
Cc1ccc(C(c2cc(Cl)c3cccnc3c2O)N2CCN(C)CC2)cc1 (stereo unspecified)	-13.0%	31.6µM*	-12.7%	-0.3%	-22.0%	4.1%
CC1CCN(CCCNC(=O)c2cn(C)c3ccc(S(=O)(=O)N4CCCC4)cc3c2=O)CC1	9.5%	-4.4%	-4.1%	-3.6%	4.5%	-1.8%
CN(C)c1cc(Nc2ccc(O)cc2)c([N+](=O)[O-])c2nonc12	-0.4%	1.4%	7.08µM*	-0.2%	-3.7%	-18.4%
COC(=O)c1ccc(NC(=O)COC(=O)CSc2nc(C)cc(C)n2)cc1	0.8%	0.708µM*	2.4%	-1.4%	1.6%	.
O=C(NCc1ccc(Cl)cc1)c1cccc(NC2=NC3CS(=O)(=O)CC3S2)c1 (stereo unspecified)	-10.2%	28.2µM*	-0.6%	4.6%	12.7%	-2.1%
C=C(C(=O)c1ccccc1)C(c1ccccc1)C(C)C(=O)c1ccccc1 (stereo unspecified)	-0.8%	-0.1%	10.6%	-1.5%	-2.9%	1.8%
c1ccc(-c2nn[nH]n2)c(Nc2cccc3c2CCCC3)c1	.	17.8µM*	.	.	.	.
O=C(NC1CCN(Cc2ccc(F)cc2)CC1)c1ccccc1	-5.4%	-5.3%	17.1%	7.6%	-4.4%	-5.9%
CCCN1CN(c2ccccc2)C(=S)N(c2ccccc2)C1	0.0%	-3.1%	1.12µM*	6.5%	3.3%	-1.5%
CCOC(=O)c1ccc(N/C=C/C(=O)c2ccco2)cc1	1.1%	-3.5%	-2.0%	i	16.9%	.
CCC(C)C(=O)OC1CCC=C2C=CC(C)C(CCC3CC(O)CC(=O)O3)[C@@H]21 (stereo partly specified)	.	-1.9%	.	.	.	.
Cc1ccc(-n2c(=O)[nH]c3cc(C(=O)NCCc4ccccc4)ccc3c2=O)cc1	.	-0.3%	.	.	.	-4.5%
C=C(C(=O)c1ccccc1)C(C)C(=C)C(=O)c1ccccc1	-1.1%	-5.4%	28.2µM*	-0.2%	-19.1%	0.5%
O=C(NCC(Cl)c1ccc2ccccc2c1)c1c(F)cccc1F (stereo unspecified)	10.6%	7.7%	20µM*	2.7%	8.2%	14.4%
CCOc1ccc(NC(=O)Cn2c(=O)n(Cc3ccccc3)c(=O)c3c4c(sc32)CN(C(C)=O)CC4)cc1	.	-5.2%	.	.	.	1.0%
Nc1c(S(=O)(=O)O)cc(Nc2ccc(Cl)cc2)c2c1C(=O)c1ccccc1C2=O	.	28.2µM*	.	.	.	.
CCCc1cc(=O)oc2c(CN3CCCC3)c(O)c(Cl)cc12	0.4%	?	24.9%	i	-3.1%	-2.1%
SMILES	Tb PFK block	GCN5L2 inh	AT treatment	S-ASM inh	p53 reactivator	ERG Ets-DNA blk
COc1ccc(-c2cc3ccc(O)c(CN4CCN(C)CC4)c3oc2=O)cc1OC	.	-29.5%	.	.	.	1.8%
CCCCc1ccc(N=N/C(C(=O)Nc2ccc(NC(C)=O)cc2OC)=C(/C)O)cc1	-0.1%	-5.4%	-4.1%	22.4µM*	-7.9%	-5.2%
Cn1cnc2c(ncn2[C@@H]2O[C@H](CO)[C@@H](O)[C@H]2O)c1=N	.	21.7%	.	.	.	.
Cc1cc2nc3c(=O)n(C)c(=O)n(C)c3nc2cc1N=CN(C)C	.	-11.2%	.	.	.	2.3%
OCC1O[C@H]([S-])[C@H](O)[C@@H](O)[C@@H]1O.[Au+] (stereo partly specified)	.	117.5%	.	.	.	.
O=C(Cn1c(SCc2ccccc2F)nc2ccncc21)Nc1ccccc1C(F)(F)F	.	-0.9%	.	.	.	0.9%
CCc1cc2c(cc3c(=O)n(CCCC(=O)NCc4cccc(Br)c4)ncn32)s1	.	-3.9%	.	.	.	-3.5%
Cc1cccn2cc(CNC(=O)c3ccco3)nc12	-4.5%	35.5µM*	7.1%	1.3%	-0.7%	-4.2%
COc1ccccc1N1CCN(c2csc3ccc(Cl)cc3c2=O)CC1	.	-22.7%	.	.	.	-2.1%
CC[n+]1ccc(C[n+]2ccccc2)c2ccccc21	-5.7%	28.2µM*	-0.2%	-16.4%	-4.2%	-3.0%
CCCCCCCCCCCCCCC(C(=O)O)C(O)(CC(=O)OC)C(=O)O (stereo unspecified)	.	12.6µM*	.	.	.	.
Cc1cccc(C=Nc2ccc3c4c(cccc24)CC3)c1O	4.0%	20µM*	3.6%	3.7%	14.0%	.
CCC(C)C(=O)OC1C2CC3=C4CC(=O)OC(c5ccoc5)[C@]4(C)CCC3[C@@](C)(C2=O)C(CC(=O)OC)C1(C)C (stereo partly specified)	.	-1.2%	.	.	.	.
Cc1ccc(CNc2ccc(-c3nc(-c4ccco4)no3)cc2[N+](=O)[O-])cc1	.	-1.6%	.	.	.	0.3%
CCn1nc(NC(=O)CC(C)C)c2cc3ccc(C)cc3nc21	-0.9%	14.8%	20µM*	186.7%	-5.9%	18.7%
CCc1ccc(N=c2c([N+](=O)[O-])nn(-c3ccccc3)n2O)cc1	?	-0.6%	-3.7%	-4.9%	39.8µM*	4.5%
O=C1NC(=Nc2ccccc2)CS1	0.0%	-8.3%	11.2µM*	1.7%	3.6%	-1.2%
CC1CC(C)CN(CCCNC(=O)c2cn(C)c3ccc(S(=O)(=O)N4CCCC4)cc3c2=O)C1 (stereo unspecified)	1.6%	-8.6%	39.8µM*	4.2%	-3.7%	-0.1%
C=C1c2cccc(O)c2C(O)=C2C(=O)[C@]3(O)C(O)=C(C(N)=O)C(=O)C(N(C)C)C3C(O)C12 (stereo partly specified)	.	10µM*	.	.	.	.
NNC(=O)c1cccc(S(=O)(=O)Nc2cc(Cl)ccc2Cl)c1	2.4%	-13.3%	28.2µM*	1.0%	-2.4%	1.4%
Cc1ccc(S(=O)(=O)N(CC(=O)NCCC2=CCCCC2)Cc2ccccc2)cc1	0.5%	-10.6%	1.1%	-2.8%	6.1%	3.1%
